Data as given in ChEMBL document CHEMBL1157539, “Thousands of chemical starting points for antimalarial lead identification” (Nature, 2010).

Tests used:
Assay type in all cases: functional
Plasmodium falciparum [1] = assay: GSK_TCMDC: Inhibition of Plasmodium falciparum 3D7 in whole red blood cells, using parasite LDH activity as an index of growth. Test compounds present at 2uM
Plasmodium falciparum [2] = assay: GSK_TCMDC: Inhibition of Plasmodium falciparum Dd2 in whole red blood cells, using parasite LDH activity as an index of growth. Test compounds present at 2uM
HepG2 = assay: GSK_TCMDC: Percent inhibition of human HepG2 cell line. Test compounds present at 10uM.

Row | Compound | Inhibition (Plasmodium falciparum [1]) | Inhibition (Plasmodium falciparum [2]) | Inhibition (HepG2)
1 | Cc1ccc(Nc2nccc(Nc3ccc4c(C)n[nH]c4c3)n2)cc1F.Cl | 95% | 1% | 6%
2 | N#Cc1ccc(CN2CCC(Oc3ccc(NC(=O)c4cccs4)cc3Cl)CC2)cc1.O=C(O)C(F)(F)F | 95% | 96% | 26%
3 | CCN(CC)CCN(Cc1ccc(-c2ccc(C(F)(F)F)cc2)cc1)C(=O)Cn1c(CCc2ccc(F)c(F)c2)nc(=O)c2ccccc21.O=C(O)C(O)C(O)C(=O)O | 99% | 62% | 31%
4 | CCCNCc1ccc(-c2ccc(CN(Cc3cnc(C)cn3)C(=O)CC#N)cc2)nc1.O=C(O)C(F)(F)F | 92% | 0% | 4%
5 | Br.CC(CON1C(N)=NC(N)=NC1(C)C)Cc1ccc(Cl)cc1Cl (stereo not given) | 92% | 97% | 61%
